pPAFAH FP inh – pPAFAH enzyme inhibitors, primary screen, biochemical, fluorescence polarization, human | Platelet-activating factor acetylhydrolase (Homo sapiens), Q13093 | hit rate 1.5% among 330,000 | inhibition, % at 3.39 µM | AID 463082, 2010 | recombinant pPAFAH, FP-rhodamine probe fluorescence polarization;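 active = inhibition above the mean inhibition across the screen plus 3 SD, cut at about 25% in these data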;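 also: inhibitors block binding of the rhodamine activity-based probe so polarization drops; 0% = enzyme with DMSO and 100% = wells lacking pPAFAH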
PAFAH1B2 inh – PAFAH1B2 enzyme inhibitors, primary screen, biochemical, fluorescence polarization, human; Platelet-activating factor acetylhydrolase IB subunit alpha2 (Homo sapiens), P68402; recombinant PAFAH1B2, FP-rhodamine activity probe; inhibition, % at 3.39 µM; hit rate 1.2% among 340,000; AID 492953, 2010;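 active = inhibition above the mean of all tested compounds plus 3 SD, cut at about 24% in these data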;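 also: 0% = enzyme with DMSO and 100% = wells lacking PAFAH1B2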
Target sequence (P68402 whole entry, looked up): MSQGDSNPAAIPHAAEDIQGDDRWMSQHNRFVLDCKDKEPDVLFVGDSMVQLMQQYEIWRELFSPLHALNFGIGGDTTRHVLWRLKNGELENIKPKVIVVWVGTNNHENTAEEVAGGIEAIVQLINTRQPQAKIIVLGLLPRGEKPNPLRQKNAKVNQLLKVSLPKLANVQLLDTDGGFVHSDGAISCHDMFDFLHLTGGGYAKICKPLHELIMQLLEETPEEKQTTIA
PP1 counter – PP1-alpha phosphatase inhibitors, primary screen, counter-screen for PP5 inhibitor project, biochemical, fluorescence, OMFP substrate, single point; purified PP1alpha; inhibition, % at 6.7 µM; hit rate 0.9% among 320,000;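 active = inhibition above the mean inhibition of all tested compounds plus 3 SD, computed separately for each screening campaign, cut at about 15% in these data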
PP5 inh – PP5 phosphatase inhibitors, primary screen, biochemical, fluorescence | Serine/threonine-protein phosphatase 5 (Homo sapiens), P53041 | purified PP5c, OMFP substrate fluorescence | inhibition, % at 6.7 µM | hit rate 0.18% among 320,000 | AID 1987, 2009;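 active = inhibition above the campaign's mean inhibition across all tested compounds plus 3 SD, cut at about 9.5% in these data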;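 also: 0% = DMSO only and 100% = 100 µM cantharidin control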
PAFAH1B3 inh – PAFAH1B3 enzyme inhibitors, primary screen, biochemical, fluorescence polarization, human. hit rate 0.28% among 340,000. recombinant PAFAH1B3, FP-rhodamine probe. inhibition, % at 3.39 µM. AID 492972, 2010. Platelet-activating factor acetylhydrolase IB subunit alpha1 (Homo sapiens), Q15102;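 active = inhibition above the screen-wide average of all tested compounds plus 3 SD, cut at about 25% in these data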;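 also: 0% = enzyme with DMSO only and 100% = wells lacking PAFAH1B3 protein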
Target sequence (Q15102 whole entry, looked up): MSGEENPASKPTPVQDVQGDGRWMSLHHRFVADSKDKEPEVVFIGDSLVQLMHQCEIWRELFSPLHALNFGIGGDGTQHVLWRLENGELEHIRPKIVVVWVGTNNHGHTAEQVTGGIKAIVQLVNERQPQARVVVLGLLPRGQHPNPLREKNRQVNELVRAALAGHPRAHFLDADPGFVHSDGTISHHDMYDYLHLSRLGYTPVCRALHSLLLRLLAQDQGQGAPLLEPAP
PAFAH2 FP inh – PAFAH2 enzyme inhibitors, primary screen, biochemical, fluorescence polarization, human. recombinant PAFAH2, FP-rhodamine activity probe. hit rate 0.99% among 340,000. inhibition, % at 3.39 µM. Platelet-activating factor acetylhydrolase 2, cytoplasmic (Homo sapiens), Q99487;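 active = inhibition above the mean over all tested compounds plus 3 SD, cut at about 30% in these data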;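 also: inhibitors block probe labeling of enzyme so polarization drops; 0% = enzyme with DMSO and 100% = wells lacking PAFAH2 protein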
Active calls of the source: *; ! = a repeat was not active. Hits are enriched below; roughly 3.4% of the tested compounds scored in any of these assays.

C/C=C/C(=O)OCC(=O)Nc1cccc(S(=O)(=O)NC2=NCCCCC2)c1 was read as pPAFAH FP inh 3, PAFAH1B2 inh 4, PP1 counter 0, PP5 inh -1, PAFAH1B3 inh 12 and PAFAH2 FP inh 14.
Screening OCCCNc1ncnc2c1[nH]c1ccccc12 returned pPAFAH FP inh 0, PAFAH1B2 inh 7, PP1 counter -2, PP5 inh 2, PAFAH1B3 inh 5 and PAFAH2 FP inh -2.
Screening CN(C(=O)COC(=O)c1cncc(Br)c1)C1CCCCC1 returned pPAFAH FP inh 2, PAFAH1B2 inh 6, PAFAH1B3 inh 2 and PAFAH2 FP inh 9.
O=C1C=C(c2ccc(F)nc2)C[C@@H](c2ccc3c(c2)OCO3)C1 was read as pPAFAH FP inh 2, PAFAH1B2 inh 1, PP1 counter 1, PP5 inh 0, PAFAH1B3 inh 11 and PAFAH2 FP inh -9.
For Cc1ccc(NS(=O)(=O)c2ccc(CCC(=O)NCc3ccccn3)cc2)cc1 the results were pPAFAH FP inh 32*, PAFAH1B2 inh 7, PP1 counter 1, PP5 inh 4, PAFAH1B3 inh -3 and PAFAH2 FP inh 3.
`CC(C)C[C@@H](COc1ccccc1)N1CCN(Cc2ccccc2)CCC1=O` gave pPAFAH FP inh 0, PAFAH1B2 inh 4, PP1 counter 0, PP5 inh -1, PAFAH1B3 inh 2 and PAFAH2 FP inh 0.
For Cc1cc(C)c2c(-n3cccc3)c(C(=O)NNS(=O)(=O)c3ccc(Cl)cc3)sc2n1 the results were pPAFAH FP inh 7, PAFAH1B2 inh 37*, PP1 counter 4, PP5 inh 3, PAFAH1B3 inh 2 and PAFAH2 FP inh 8.
CC(=O)Nc1ccc(S(=O)(=O)NC2CCS(=O)(=O)C2)cc1Cl (configuration not stated) was read as pPAFAH FP inh -3, PAFAH1B2 inh 5, PP1 counter 9, PP5 inh 0, PAFAH1B3 inh 0 and PAFAH2 FP inh -1.
For CCN(CC)CCN(C(=O)c1ccc(S(=O)(=O)N(CC)c2ccccc2)cc1)c1nc2c(OC)ccc(OC)c2s1 the results were pPAFAH FP inh 4, PAFAH1B2 inh 31*, PP1 counter 4, PP5 inh 1, PAFAH1B3 inh -5 and PAFAH2 FP inh -3.
`COC(=O)c1cc(S(=O)(=O)NCCc2ccc(C)cc2)c[nH]1` gave pPAFAH FP inh 11, PAFAH1B2 inh 5, PP1 counter 0, PP5 inh 2, PAFAH1B3 inh 2 and PAFAH2 FP inh -1.
CCCCN(C)S(=O)(=O)c1ccc(C(=O)Nc2nnc(-c3ccco3)o2)cc1 was read as pPAFAH FP inh 7, PAFAH1B2 inh 2, PP1 counter 11, PP5 inh 5, PAFAH1B3 inh 5 and PAFAH2 FP inh -3.
Screening Cc1c(C(=O)NNC(=S)Nc2ccc(S(N)(=O)=O)cc2)oc2ccccc12 returned pPAFAH FP inh 28*, PAFAH1B2 inh 9, PP1 counter 0, PP5 inh 2, PAFAH1B3 inh 14 and PAFAH2 FP inh 2.
Screening Cc1ccc(S(=O)(=O)Nc2ccc(NC(=O)CN3CCCCC3)c(Cl)c2)cc1 returned pPAFAH FP inh 26*, PAFAH1B2 inh 8, PP1 counter 4, PP5 inh 5, PAFAH1B3 inh 10 and PAFAH2 FP inh 3.
COC(=O)c1[nH]c2ccc(C)cc2c1NC(=O)CN1CCCc2ccccc21 was read as pPAFAH FP inh 1, PAFAH1B2 inh 3, PP1 counter 17*, PP5 inh 3, PAFAH1B3 inh -1 and PAFAH2 FP inh -1.
Screening CCOC(=O)C(NCCOC)(NC(C)=O)C(F)(F)F (configuration not stated) returned pPAFAH FP inh 9, PAFAH1B2 inh 3, PP1 counter -4, PP5 inh 1, PAFAH1B3 inh 7 and PAFAH2 FP inh 4.
Screening COc1c(O)cc2oc(-c3ccc(O)cc3)cc(=O)c2c1O returned pPAFAH FP inh 8, PAFAH1B2 inh 6, PP1 counter -4, PP5 inh 1, PAFAH1B3 inh 4 and PAFAH2 FP inh 5.
COc1ccc(C(C)=NNc2ccc([N+](=O)[O-])cc2S(=O)(=O)Nc2ccccc2C(=O)O)c(OC)c1 was read as pPAFAH FP inh 31*, PAFAH1B2 inh -5, PAFAH1B3 inh -7 and PAFAH2 FP inh 12.
Screening O=C(COC(=O)/C=C/c1ccc(Cl)cc1Cl)NCC1CCCO1 (configuration not stated) returned pPAFAH FP inh 27*, PAFAH1B2 inh 1, PAFAH1B3 inh 10 and PAFAH2 FP inh 26.
`CC(C)[C@H](NC(=O)CCCn1nnc2ccccc2c1=O)C(=O)O` gave pPAFAH FP inh 7, PAFAH1B2 inh 5, PP1 counter -5, PP5 inh -2, PAFAH1B3 inh 6 and PAFAH2 FP inh 4.
`CCOc1ccc(NC2=CC(=O)CCC2)cc1` gave pPAFAH FP inh 2, PAFAH1B2 inh 4, PP1 counter -2, PP5 inh -3, PAFAH1B3 inh 10 and PAFAH2 FP inh -6.
`CCN1C(=O)N/C(=C/c2cc(C)n(Cc3ccccc3)c2C)C1=O` gave pPAFAH FP inh 7, PAFAH1B2 inh 82*, PP1 counter 4, PP5 inh -1, PAFAH1B3 inh -8 and PAFAH2 FP inh 2.
Cc1cc2nc(SCC(=O)N(C)C)c3c(c2cc1C)CCCC3 was read as pPAFAH FP inh 31*, PAFAH1B2 inh -5, PP1 counter 4, PP5 inh 5, PAFAH1B3 inh 0 and PAFAH2 FP inh 5.
CCOc1ccc(/C=N/NC(=O)c2nnn(-c3nonc3N)c2CN(C)C2CCCCC2)cc1 was read as pPAFAH FP inh 4, PAFAH1B2 inh 0, PP1 counter -3, PP5 inh -1, PAFAH1B3 inh 4 and PAFAH2 FP inh -2.
For CC(C)c1ccc(S(=O)(=O)/N=C2\C=C(NS(=O)(=O)c3ccccc3)C(=O)c3ccccc32)cc1 the results were pPAFAH FP inh 26*, PAFAH1B2 inh 23, PP1 counter 0, PP5 inh 3, PAFAH1B3 inh -2 and PAFAH2 FP inh 26.
CCC(C)NC(=O)c1ccc(CS(=O)(=O)Cc2ccc(Cl)cc2)o1 (configuration not stated) was read as pPAFAH FP inh 26*, PAFAH1B2 inh 7, PP1 counter 0, PP5 inh 0, PAFAH1B3 inh 12 and PAFAH2 FP inh 5.
For CC12CCC(C/C1=N\N=C1\NC(=O)/C(=C\c3cccc(Br)c3)S1)C2(C)C (configuration not stated) the results were pPAFAH FP inh 27*, PAFAH1B2 inh 9, PP1 counter 11, PP5 inh 6, PAFAH1B3 inh 2 and PAFAH2 FP inh 10.
